D1 ag – Allosteric Agonists of the Human D1 Dopamine Receptor: qHTS. AID 504660, 2011. 360,000 tested, 1% active. HEK293 T-REx D1 cells, calcium flux, agonist mode. activation, % at 2 µM. D(1A) dopamine receptor (Homo sapiens), P21728; in the data active = activation above about 30%; also: 0% is about no effect
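Tetracycline-induced HEK293 TREx D1 cells, force-coupled to calcium signalling, were dye-loaded with a no-wash calcium kit. Compound was pin-added after a 10 s baseline. Fluorescence was read kinetically at 1 cycle/s for 180 s, with calcium rises flagged as agonism.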
D1 PAM – Potentiators of Human D1 Dopamine Receptor: qHTS; D(1A) dopamine receptor (Homo sapiens), P21728; HEK293 TREx D1 cells, calcium flux, dopamine EC20 potentiation; potentiation, % at 10 µM; 360,000 tested, 0.036% active; AID 504651, 2011; in the data active = potentiation above about 30%; also: 0% is about no effect
ERG Ets-DNA blk – qHTS for Small Molecule Inhibitors of the ERG Ets/DNA interaction | Transcriptional regulator ERG (Homo sapiens), P11308 | fluorescence polarization, His-ERG Ets domain / labelled DNA | Potency, µM (doses to about 76.9 µM), for inactives: top-dose FP activity, negative = inhibition, actives largely listed as inhibitors | 370,000 tested, 0.028% active; active = well fitted inhibition curve with a large enough effect in the polarisation, with a control signal flat; inconclusive = small, poorly fitted or top-dose-only effect, or effect the other way, or a change in a side signal; inactive = no such curve, though single readings can be large or run the other way; the % refers to the polarisation;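 also: polarization taken with two DNA probes labelled with fluorescein and Texas red; potency is read from the fitted curve at half-maximal effect; % of control where 0% means no effect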
Target sequence (P11308 whole entry, looked up, the tested form may be a part): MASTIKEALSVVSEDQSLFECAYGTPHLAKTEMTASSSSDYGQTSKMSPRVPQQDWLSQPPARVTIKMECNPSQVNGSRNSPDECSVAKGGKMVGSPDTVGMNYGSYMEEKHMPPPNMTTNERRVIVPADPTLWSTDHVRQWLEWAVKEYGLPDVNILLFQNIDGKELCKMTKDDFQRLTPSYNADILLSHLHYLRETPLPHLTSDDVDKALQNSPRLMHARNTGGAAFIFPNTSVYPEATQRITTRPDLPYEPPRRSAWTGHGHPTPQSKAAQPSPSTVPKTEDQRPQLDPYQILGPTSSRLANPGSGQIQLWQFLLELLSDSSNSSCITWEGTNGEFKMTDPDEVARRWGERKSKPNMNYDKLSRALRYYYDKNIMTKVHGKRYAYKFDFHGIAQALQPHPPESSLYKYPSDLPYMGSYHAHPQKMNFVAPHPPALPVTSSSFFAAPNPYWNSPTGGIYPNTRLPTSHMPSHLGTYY
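His-tagged ERG Ets domain (1 uM in the protein solution; 300mM KCl, 50mM Tris-HCl, 1mM EDTA, 1mM DTT, pH 7.5) received compound, then a probe mix of 5 nM fluorescein-DNA and 100nM Texas-615-DNA. Fluorescence polarization was read for both dyes.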
DRD3 agonist – qHTS of D3 Dopamine Receptor Agonist: qHTS | AID 652048, 2013 | 410,000 tested, 0.58% active | max activation, % | D3R DiscoveRx beta-arrestin cells, luminescence, 90 min; in the data active = max activation above about 30%; also: 0% is about no effect
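Agonist mode: compounds and dopamine controls were applied to plated cells for 90 min at 37 degrees C after an overnight attachment at 1500 cells/well. Luminescent read-out followed 30 - 60 minutes at room temperature with DiscoveRx detection reagent.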
D3 antag – qHTS of D3 Dopamine Receptor Antagonist: qHTS | 360,000 tested, 2.5% active | D(3) dopamine receptor (Homo sapiens), P35462 | max response, negative = inhibition, % | D3R cells, DiscoveRx beta-arrestin luminescence, antagonist mode; hits give low values; in the data active = max response below about -50%; inconclusive = no clear call, values can overlap the other calls; also: % is scaled to controls: 0 for no effect and ±100 for the full control effect
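Cells plated overnight at 1500 cells/well, then exposed to library compounds with dopamine controls for 90 minutes at 37 degrees C. DiscoveRx reagent added for 30–60 minutes at room temperature; luminescence read, quantitative HTS format.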
D1 antagonist – Antagonist of Human D 1 Dopamine Receptor: qHTS; 360,000 tested, 3.2% active; HEK293 TREx D1 cells, calcium flux, dopamine EC80; hits give low values; D(1A) dopamine receptor (Homo sapiens), P21728; AID 504652, 2011; activity change, negative = inhibition, % at 10 µM; in the data active = activity change below about -30%; also: % is scaled to controls: 0 for no effect and ±100 for the full control effect
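Inducible Hek293 Trex D1 cells (tetracycline, overnight, 30 C). Calcium dye 30–90 min RT. Antagonist mode: EC80 dopamine added after 180 s compound read.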
* = called active by the depositor; ! = not confirmed by another sample. Hits are enriched below; roughly 6.1% of the tested compounds scored in any of these assays.

What do the screens show for `O=C(NC1CCCCC1)c1ccc2c(c1)OCCO2`?
D1 ag: 0; D1 PAM: -4; ERG Ets-DNA blk: -1%; DRD3 agonist: -12; D3 antag: -12; D1 antagonist: -12

How did CCOC(=O)CCCCC(=O)c1[nH]c(=O)[nH]c1CSc1nnc2c3cc(Br)ccc3n(C)c2n1 do in these assays?
D1 ag: 3; D1 PAM: -1; D1 antagonist: -33*

How did COc1ccc(-n2c3c(c(=O)[nH]c2=O)C(NC(C)=O)(C(F)(F)F)C(=O)N3)cc1 (stereo not given) do in these assays?
D1 ag: 2; D1 PAM: -3; ERG Ets-DNA blk: 0%; DRD3 agonist: -4; D3 antag: 1; D1 antagonist: -54*!

Results for CCOc1ccc(-c2nc(CN3CCCC(C(=O)N4CCOCC4)C3)c(C)o2)cc1 (stereo not given) ?
D1 ag: 7; D1 PAM: -5; ERG Ets-DNA blk: -10%; DRD3 agonist: -17; D3 antag: 2; D1 antagonist: 0

What do the screens show for `COc1ccc(NC(=O)COC(=O)COc2cccc3c2OC(C)(C)C3)cc1`?
D1 ag: 5; D1 PAM: 5; ERG Ets-DNA blk: -4%; DRD3 agonist: -11; D3 antag: -15; D1 antagonist: 2

How did CCNS(=O)(=O)c1ccc(NC(=O)Nc2ccc3c(c2)OCO3)cc1 do in these assays?
D1 ag: 1; D1 PAM: 1; ERG Ets-DNA blk: 3%; DRD3 agonist: -4; D3 antag: -6; D1 antagonist: -10

What do the screens show for `Cc1ccc(NC(=O)c2cc([N+](=O)[O-])ccc2NCc2cccnc2)cc1`?
D1 ag: 0; D1 PAM: -12; ERG Ets-DNA blk: 4%; DRD3 agonist: 0; D3 antag: -4; D1 antagonist: -36*

What do the screens show for `CN(C)CCCOc1ccc2c(c1)Sc1ccccc1CC2=O`?
D1 ag: 79*; D1 PAM: -6; ERG Ets-DNA blk: 1%; DRD3 agonist: -47; D3 antag: inconclusive; D1 antagonist: -60*

What do the screens show for `Cc1ccc(Oc2cnc3ccccc3n2)cc1`?
D1 ag: 3; D1 PAM: 1; ERG Ets-DNA blk: 2%; DRD3 agonist: -1; D3 antag: 15; D1 antagonist: 1

What do the screens show for `CCCCCCSc1cccc(-c2nc3ccc(C)cn3c2NCc2ccccc2)c1`?
D1 ag: -1; D1 PAM: -3; ERG Ets-DNA blk: 16%; DRD3 agonist: 14; D3 antag: 108; D1 antagonist: 9

What do the screens show for `CCOC(=O)CN1C(=O)C(Sc2n[nH]c(-c3ccc(C)cc3)n2)CCc2ccccc21` (stereo not given)?
D1 ag: 0; D1 PAM: 1; ERG Ets-DNA blk: 4%; DRD3 agonist: 6; D3 antag: -7; D1 antagonist: -66*

Results for O=C(CN1CCN(S(=O)(=O)N2CCCCC2)CC1)Nc1cc(Cl)ccc1Cl ?
D1 ag: 3; D1 PAM: -6; ERG Ets-DNA blk: 10%; DRD3 agonist: -3; D3 antag: -7; D1 antagonist: -14

What do the screens show for `O=C(NCc1cccc(F)c1)c1cccc2c1C(=O)c1ccc(N3CCOCC3)cc1S2(=O)=O`?
ERG Ets-DNA blk: -4%; DRD3 agonist: 56*; D3 antag: 21

What do the screens show for `CCOc1ccccc1N1CCN(Cc2ccco2)CC1`?
D1 ag: 5; D1 PAM: -2; DRD3 agonist: -38; D3 antag: -24; D1 antagonist: 13

Results for CCCCn1c(N)c(N(CCOC)C(=O)CN2C(=O)NC3(CC(C)CC(C)(C)C3)C2=O)c(=O)[nH]c1=O (stereo not given) ?
ERG Ets-DNA blk: -2%; DRD3 agonist: 2; D3 antag: -19

Results for Cc1ccccc1[C@H](NC1c2ccccc2C=Cc2ccccc21)P(=O)(c1ccccc1)c1ccccc1 ?
DRD3 agonist: -5; D3 antag: -56*

What do the screens show for `CCSC1=NCCN1S(=O)(=O)c1ccc(NC(C)=O)cc1`?
D1 ag: -2; D1 PAM: -3; ERG Ets-DNA blk: -9%; DRD3 agonist: -3; D3 antag: -16; D1 antagonist: -8

Results for NC(=O)C1CCN(C(=O)c2cc3c(s2)CCCC3)CC1 ?
D1 ag: 1; D1 PAM: -2; ERG Ets-DNA blk: 2%; DRD3 agonist: 2; D3 antag: -3; D1 antagonist: 37

What do the screens show for `COc1ccc(NC(=O)c2ccc(NC3CC(=O)N(c4ccc(C)cc4C)C3=O)cc2)cc1` (stereo not given)?
D1 ag: 6; D1 PAM: -3; ERG Ets-DNA blk: -7%; DRD3 agonist: 10; D3 antag: -4; D1 antagonist: -31*

How did COc1ccc(NC(=O)c2cc(S(=O)(=O)N3CCCCC3)ccc2C)cc1S(=O)(=O)N1CCOCC1 do in these assays?
ERG Ets-DNA blk: 6%; DRD3 agonist: -6; D3 antag: -52*

What do the screens show for `OCC1(Cc2ccc(F)cc2F)CCCN(Cc2ccc(Cl)cc2)C1` (stereo not given)?
D1 ag: 3; D1 PAM: -4; ERG Ets-DNA blk: 17%; DRD3 agonist: -21; D3 antag: -83*; D1 antagonist: -1

Results for CCn1c(NC(=O)C2CCCCC2)nc2ccccc21 ?
D1 ag: 1; D1 PAM: 2; ERG Ets-DNA blk: -9%; DRD3 agonist: -3; D3 antag: 0; D1 antagonist: -13

What do the screens show for `COc1cccc(C(=O)N2CCC(N3CCN(Cc4ccc(F)cc4)C(=O)C3=O)CC2)c1`?
D1 ag: 1; D1 PAM: -4; ERG Ets-DNA blk: -7%; DRD3 agonist: 8; D1 antagonist: -8

What do the screens show for `COc1cc([N+](=O)[O-])cc(/C=N/NC(=O)c2cncc(Br)c2)c1O`?
D1 ag: 6; D1 PAM: -2; ERG Ets-DNA blk: -6%; DRD3 agonist: -3; D3 antag: inconclusive; D1 antagonist: -19

Results for Cc1ccc(CCNC(=O)CCS(=O)(=O)c2cc3c(cc2C)NC(=O)CO3)cc1 ?
D1 ag: 0; D1 PAM: -1; ERG Ets-DNA blk: 5%; DRD3 agonist: 5; D3 antag: 3; D1 antagonist: -86*!

How did CC(=O)N(C)c1ccc(N=Nc2ccc3ncccc3c2)cc1 do in these assays?
ERG Ets-DNA blk: -5%; DRD3 agonist: -3; D3 antag: 16

From PubChem BioAssay
